For 10 molecules, Potency and outcome results are on record in PubChem BioAssay (NCATS).

The nature of test [1]: qHTS to identify inhibitors of the type 1 interferon - major histocompatibility complex class I in skeletal muscle: primary screen against the NCATS LOPAC collection (AID 1347405).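 Note: lytic HiBiT luminescence reporting HLA-B protein level.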 In short, it runs like this: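 Immortalized human C25cl48 myoblasts with HiBiT knocked into endogenous HLA-B*08:01 were stimulated with 4.0 ng/ml IFN-beta and given compounds in a 7-point, 1:4.3 titration from 46 uM final; after 24 hrs, lytic HiBiT luminescence was read.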

Test [2] can be described thus: qHTS to identify inhibitors of the type 1 interferon - major histocompatibility complex class I in skeletal muscle: primary screen against the NCATS Pharmaceutical Collection (AID 1347407).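 Note: luminescence of HiBiT knocked into endogenous HLA-B as interferon-induced MHC class I level.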 An outline of the steps: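 A qHTS format is used: 8-point, 1:5 compound series with 46 uM top final concentration, applied alongside 4 ng/ml IFN-beta to HLA-B*08:01-HiBiT knock-in myoblasts. Luminescence is measured after 24 h treatment.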

Test [3] in a line: qHTS for inhibitors of adenylyl cyclases using a fission yeast platform: a pilot screen against the NCATS LOPAC library (AID 1347410). An outline of the steps:
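Inhibition of GNAS-stimulated AC9 activity in S. pombe was inferred from derepression of a PKA-repressed fbp1-GFP reporter, measured as cytometric fluorescence after 18 h at 30C with compounds at up to 57 µM.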

Test [4] in a line: qHTS to identify inhibitors of the type 1 interferon - major histocompatibility complex class I in skeletal muscle: primary screen against the NCATS Mechanism Interrogation Plate v5.0 (MIPE) Libary (AID 1347411). Note: nearly all actives have a fitted effect of over 65% in size. An outline of the steps: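 Immortalized human C25cl48 myoblasts with HiBit knocked into endogenous HLA-B*08:01 were stimulated with 4.0 ng/ml IFN-beta and exposed to compounds (11-point 1:3 titration, top 46 uM final) for 24 hrs at 37 C; HiBiT lytic luminescence measured.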

The target of test [5] is Protein phosphatase 1D (Homo sapiens) (UniProt O15297). As to the kind of experiment: RapidFire Mass Spectrometry qHTS Assay for Modulators of WT P53-Induced Phosphatase 1 (WIP1) (AID 1347424).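 Note: amount of dephosphorylated VEPPL-S-QETFS peptide product formed by WIP1.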 Note: potency is the fitted concentration of half-maximal effect. In short, it runs like this:
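WIP1 (10 nM final) was preincubated 1 h at room temperature with compounds in Tris-HCl pH 7.5, 30 mM MgCl2, TCEP, EGTA, BSA; 2 uM VEPPL-pS-QETFS phosphopeptide was added for 5 min, quenched with formic acid, and dephosphorylated product quantified by RapidFire MS.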

Test [6] has the same target. Description: Rhodamine-PBP qHTS Assay for Modulators of WT P53-Induced Phosphatase 1 (WIP1) (AID 1347425). In short, it runs like this: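 WIP1 (5 nM final) was preincubated with compound for 1 hour at room temperature. It then dephosphorylated 10 uM VEPPL-pS-QETFS peptide in Tris-HCl pH 7.5 with 30 mM MgCl2. Released Pi was detected by 10 uM Rh-PBP fluorescence (ex 525/em 598 nm) read at 1-min intervals for 11 min, as delta f1 - f0.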

Test [7] in a line: Validation qHTS assay for inhibitors of Activation Induced Cytidine Deaminase (AID): UDG Counterscreen signal (AID 1347427). An outline of the steps:
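Counterscreen read of UDG activity (2 U/mL, 4/3x) in the FRET deamination format with AID (1 uM, 4/3x), DJC20/DJC23 substrates (250 nM, 4x), 4 h at room temperature. NaOH stop, fluorescence at 560 ex/665 em.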

Test [8] deals with Single-stranded DNA cytosine deaminase (Homo sapiens) (UniProt Q9GZX7). Description: Validation qHTS assay for inhibitors of Activation Induced Cytidine Deaminase (AID): AID signal (AID 1347429). Note: potency is the fitted concentration of half-maximal effect. In short, it runs like this:
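AID and UDG were combined and compounds added at final up to 114 uM, then DJC20/DJC23 FRET substrate was added for 4 hr at room temperature. NaOH was then added for 30 min before fluorescence was read at 540/590 nm.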

Test [9] is described as follows: Inflammasome Signaling qHTS Counterscreen: IL-1-beta AlphaLISA counterscreen against the NCATS CANVASS Library (AID 1347381).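 Note: cell-free check with purified IL-1β in medium and no THP-1 cells; series mostly up to about 57 µM.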 In short, it runs like this: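 To flag interference with the AlphaLISA read-out, a known amount of purified IL-1-beta (4 pg) replaced cell supernatant. Detection used anti-IL-1-beta acceptor beads, biotinylated antibody and streptavidin donor beads at room temperature.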

Test [10] can be described thus: Cytotoxicity qHTS for assessment of Hepg2 cells membrane integrity screened against the NCATS CANVASS Library (AID 1347387). An outline of the steps:
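HepG2 cells (2000/well) attached overnight at 37C, then received compounds in an 11-point series at 0.59 nM - 46 uM final for 5 hr. LDH release was detected fluorometrically (ex 560/em 590 nm) with CytoTox-ONE reagent after 10 min at room temperature.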

The nature of test [11]: qHTS for Activators of p53 Stress Response Pathway screened against the NCATS CANVASS Library (AID 1347388). An outline of the steps:
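p53RE-bla HCT-116 cells (4000/well) were plated 5 h at 37C, exposed to compounds for 16 h at 37C over an 11-point concentration series, then loaded with CCF4 for 2 h at room temperature; 460/530 nm emission ratio read.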

Test [12] in a line: qHTS assay for small molecule disruptors of mitochondrial membrane potential screened against the NCATS CANVASS Library (AID 1347389). Note: series mostly up to about 46 µM; nearly all actives have a fitted effect of over 60% in size. An outline of the steps: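 HepG2 cells (2,000/well) were plated overnight at 37C, exposed to compound for 1 hr at 37C/5% CO2, then loaded with Mito-MPS dye for 30 min. Depolarization was read as a drop in red (590 nm) to green (535 nm) fluorescence ratio.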

Test [13] in a line: Secretion counterscreen for inhibitors of the SERCaMP assay screened against the NCATS CANVASS Library (AID 1347390).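 Note: light from luciferase secreted into medium read as a measure of general secretion; series mostly up to about 77 µM.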 In short, it runs like this:
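Natural products are titrated in an 11-point series up to 77 uM onto SH-SY5Y-GLuc STOP cells for 20 h. Secreted reporter activity is measured as coelenterazine-driven luminescence, with Brefeldin A on each plate.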

A short description of test [14]: qHTS for activators of Nrf2/ARE signaling pathway screened against the NCATS CANVASS Library (AID 1347391). Note: nearly all actives have a fitted effect of over 60% in size. An outline of the steps:
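ARE-bla HepG2 beta-lactamase reporter cells, 2000 cells/well, were preincubated 5 h, then exposed to compounds (11-point series) for 16 h at 37C. CCF4 fluorescence (ex 405, em 460/530 nm) after 2 h at room temperature.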

A short description of test [15]: qHTS for activators of dead-cell proteases activity screened against the NCATS CANVASS Library (AID 1347392).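 Note: luminescence from protease leaking out of membrane-damaged cells cleaving impermeant substrate; rising signal means more cytotoxicity.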 In short, it runs like this:
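HepG2 cells (2000/well) attached 18 h at 37C, then exposed 5 h to compounds (11-point qHTS). Dead-cell protease activity read as luminescence from cell-impermeant AAF-aminoluciferin substrate after 15 min at room temperature.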

Test [16] in a line: qHTS for inhibitors of ER calcium dysfunction: SERCaMP assay screened against the NCATS CANVASS Library (AID 1347393).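 Note: series mostly up to about 77 µM; lower secreted reporter signal means inhibitor of ER calcium depletion; nearly all actives have a fitted effect of over 40% in size.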 In short, it runs like this: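 qHTS in SH-SY5Y reporter cells: 16 h compound pretreatment, 4 h thapsigargin, then secreted Gaussia luciferase measured by luminescence.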
The nature of test [17]: Vero-766 cells viability qHTS against the NCATS CANVASS Library: Counterscreen for Zika virus inhibition assay (AID 1347394). Note: series mostly up to about 46 µM; nearly all actives have a fitted effect of over 60% in size. In short, it runs like this:
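Counterscreen for toxicity: Vero 766 cells exposed 72 h to an 11-point compound series, viability by CellTiter-Glo.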

Test [18] can be described thus: qHTS for inhibitors of Wild type Zika virus screened against the NCATS CANVASS Library (AID 1347396).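 Note: ATP luminescence of surviving cells so rescue from viral cell killing; series mostly up to about 46 µM.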 An outline of the steps:
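Vero 766 (African green monkey) cells, 1000 per well, attached overnight, then compounds were added in an 11-point series before wild-type Zika virus infection. After 72 h at 37C, cell viability was read as CellTiter Glo luminescence.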

Test [19] in a line: Viability qHTS for inhibitors of the SERCaMP assay screened against the NCATS CANVASS Library (AID 1347400). Note: series mostly up to about 92 µM; nearly all actives have a fitted effect of over 70% in size. An outline of the steps:
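SH-SY5Y-GLuc SERCaMP MJH297-derived cells (1000 cells/well) were pre-incubated 4 h at 37C, then exposed to compounds for 48 h. Viability was read as CellTiter-Glo luminescence; bortezomib served as positive control.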

Test [20] can be described thus: Redox Reaction Profiling qHTS: Assay Interference Panel against the NCATS CANVASS Library (AID 1347401). An outline of the steps: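 Resazurin (5 uM) conversion to resorufin measured with 200 uM DTT in 50 mM HEPES pH 7.3, 50 mM NaCl. Compounds tested in 11-point qHTS series. Fluorescence (ex 525/em 598 nm) read before and after 15 min dark incubation.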

Records with an inconclusive call do not appear. The source made the active and inactive calls. Calls come from the whole dose curve; as a rule, active = well fitted curve in the direction sought with a large enough effect; inconclusive = small, poorly fitted or top-dose-only effect, or another doubt; inactive = no such curve, though single readings can be large; an effect the other way counts as inactive or inconclusive.

Sequence of Single-stranded DNA cytosine deaminase (Homo sapiens) (Q9GZX7 whole entry, looked up): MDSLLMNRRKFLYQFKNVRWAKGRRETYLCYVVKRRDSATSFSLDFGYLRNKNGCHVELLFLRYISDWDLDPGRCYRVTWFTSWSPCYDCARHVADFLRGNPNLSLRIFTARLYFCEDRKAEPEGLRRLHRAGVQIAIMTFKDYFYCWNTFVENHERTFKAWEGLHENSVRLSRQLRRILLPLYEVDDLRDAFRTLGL
Sequence of Protein phosphatase 1D (Homo sapiens) (O15297 whole entry, looked up): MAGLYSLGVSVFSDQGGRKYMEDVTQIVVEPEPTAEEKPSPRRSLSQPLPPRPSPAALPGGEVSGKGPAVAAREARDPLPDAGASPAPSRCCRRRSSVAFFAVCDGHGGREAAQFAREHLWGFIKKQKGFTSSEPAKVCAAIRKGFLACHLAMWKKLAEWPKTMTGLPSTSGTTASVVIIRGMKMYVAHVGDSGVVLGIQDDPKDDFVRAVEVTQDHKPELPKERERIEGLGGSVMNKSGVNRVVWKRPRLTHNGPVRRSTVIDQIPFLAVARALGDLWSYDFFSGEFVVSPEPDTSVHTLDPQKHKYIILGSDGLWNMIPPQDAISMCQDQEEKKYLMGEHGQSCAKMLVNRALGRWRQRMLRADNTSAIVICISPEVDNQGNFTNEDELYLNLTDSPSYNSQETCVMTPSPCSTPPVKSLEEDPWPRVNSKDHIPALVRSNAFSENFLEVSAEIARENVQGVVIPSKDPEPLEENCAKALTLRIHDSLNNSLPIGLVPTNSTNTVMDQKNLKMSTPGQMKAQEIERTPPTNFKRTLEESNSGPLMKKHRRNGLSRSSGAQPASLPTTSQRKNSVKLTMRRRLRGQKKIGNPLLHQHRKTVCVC

For the molecule `CC(C)(C)C(=O)Oc1ccc(S(=O)(=O)Nc2ccccc2C(=O)NCC(=O)O)cc1`, the Potency entry in [1], in [2], in [4] and in [5] was “inactive” each time. For the same molecule, the call in test [3] and in test [6] was inactive.

In the case of `CCC1(C)CC(=O)NC1=O` (stereo unspecified), the Potency entry in test [1], in test [2], in test [4], in [5], in test [7] and in [8] was “inactive” throughout. The result in test [3] and in test [6] was inactive.

Consider `COc1nc(C)nc(Cl)c1NC1=NCCN1`, for which the Potency result in test [1], in test [2], in test [4], in [5], in test [7] and in test [8] was “inactive” in each case. Moreover, the outcome in test [3] and in [6] was inactive.

As to `NC(CO)C(=O)NNCc1ccc(O)c(O)c1O` (stereo unspecified), the Potency entry in test [1], in test [2], in test [4], in test [5], in [7] and in [8] was “inactive” in each case. Also, the molecule was called inactive in test [3] and in test [6].

As to `CN1CCC(=C2c3ccccc3C=Cc3ccccc32)CC1`, the Potency result in [1], in test [2], in [4], in test [5], in test [7] and in test [8] was “inactive” each time. The result in test [3] and in test [6] was inactive.

As to `CC[N+](CC)(CC)CCOc1cccc(OCC[N+](CC)(CC)CC)c1OCC[N+](CC)(CC)CC`, the Potency result in test [1], in test [2], in test [4], in [5], in [7] and in test [8] was “inactive” throughout. The outcome in test [3] and in test [6] was inactive.

For the molecule `Cc1ccc(C(=O)Nc2ccc(S(=O)(=O)O)c3cc(S(=O)(=O)O)cc(S(=O)(=O)O)c23)cc1NC(=O)c1cccc(NC(=O)Nc2cccc(C(=O)Nc3cc(C(=O)Nc4ccc(S(=O)(=O)O)c5cc(S(=O)(=O)O)cc(S(=O)(=O)O)c45)ccc3C)c2)c1`, the Potency result in [1], in test [2], in test [4] and in test [7] was “inactive” each time. Besides, in test [3], the result was inactive. The figures for the Potency in test [5] and in [8] were 3.98 µM (active) and 11.2 µM (active), respectively.

With `Nc1nc2c(ncn2COC(CO)CO)c(=O)[nH]1`, the Potency entry in [1], in [2], in test [4] and in [5] was “inactive” in each case. The molecule was classed as inactive in [3] and in test [6].

For `CCN1CCCC1CNC(=O)c1cc(S(=O)(=O)CC)c(N)cc1OC` (stereo unspecified), the Potency entry in test [1], in [2], in test [4], in test [5], in [7] and in [8] was “inactive” each time. In addition, the call in [3] and in test [6] was inactive.

On to `COc1ccc2[nH]cc(CCNC(C)=O)c2c1`, for which the outcome in test [9], in [10], in [11], in [12], in test [13] and in [14] was inactive. The outcome in test [15], in test [16], in test [17], in test [18], in test [19] and in test [20] was inactive. For the same molecule, the molecule was called inactive in test [3] and in [6]. Also, the Potency entry in test [1], in test [4], in [5], in [7] and in test [8] was “inactive” each time.
